PubChem BioAssay (NCATS)
Inconclusive results are not listed. The source made the active and inactive calls. Calls follow the shape of the dose curve; as a rule, active = well fitted curve in the direction sought with a large enough effect; inconclusive = small, poorly fitted or top-dose-only effect, or another doubt; inactive = no such curve, though single readings can be large; an effect the other way counts as inactive or inconclusive.

Key:
[1] = Quantitative High-Throughput drug screen in 47 multiple myeloma cell lines against the NCATS MIPE library collection: JIM3_ECACC cell viability assay (AID 1918963; also: nearly all actives have a fitted effect of over 35% in size)
Procedure, shortened: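 CellTiter-Glo luminescence (ATP) after 48 h compound exposure, 37C/5% CO2; 500 cells/well; MIPE 4.0 approved/investigational drugs pinned in; DMSO = 100%, media only = 0% viability.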

[2] = Quantitative High-Throughput drug screen in 47 multiple myeloma cell lines against the NCATS MIPE library collection: JIM1_ECACC cell viability assay (AID 1918964)
Procedure, shortened: (§1)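 Primary qHTS used for cherry-picking: cells at 500/well, library compounds for 48 h (37C, 5% CO2), luminescent ATP assay.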

[3] = Quantitative High-Throughput drug screen in 47 multiple myeloma cell lines against the NCATS MIPE library collection: INA6_PLB cell viability assay (AID 1918965; also: nearly all actives have a fitted effect of over 55% in size)
Procedure, shortened: (§2)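 Myeloma cells (500 per well) were exposed to MIPE 4.0 compounds by pin transfer and incubated 48 hours at 37C, 5% CO2. Viability was read as ATP by CellTiter-Glo luminescence, normalised to DMSO (100%) and media-only (0%) wells.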

[4] = Quantitative High-Throughput drug screen in 47 multiple myeloma cell lines against the NCATS MIPE library collection: JJN3_DSMZ cell viability assay (AID 1918966; also: nearly all actives have a fitted effect of over 50% in size)
Procedure, shortened: as §1

[5] = Quantitative High-Throughput drug screen in 47 multiple myeloma cell lines against the NCATS MIPE library collection: H1112_PLB cell viability assay (AID 1918967; also: nearly all actives have a fitted effect of over 30% in size)
Procedure, shortened: as §1

[6] = Quantitative High-Throughput drug screen in 47 multiple myeloma cell lines against the NCATS MIPE library collection: Karpas25_ECACC cell viability assay (AID 1918968; also: nearly all actives have a fitted effect of over 35% in size)
Procedure, shortened: as §1

[7] = Quantitative High-Throughput drug screen in 47 multiple myeloma cell lines against the NCATS MIPE library collection: KMS27_JCRB cell viability assay (AID 1918970); also: nearly all actives have a fitted effect of over 30% in size
Procedure, shortened: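 Myeloma cells (500 per well) were exposed to MIPE 4.0 compounds for 48 h at 37 °C, 5% CO2; viability was read as ATP luminescence with CellTiter-Glo, normalized to DMSO-only (100%) and media-only (0%) wells.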

[8] = Quantitative High-Throughput drug screen in 47 multiple myeloma cell lines against the NCATS MIPE library collection: KMS12BM_JCRB cell viability assay (AID 1918971); also: nearly all actives have a fitted effect of over 35% in size
Procedure, shortened: (§3)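 Viability readout: CellTiter-Glo luminescence following 5 min room-temperature incubation with reagent. Prior exposure: 48 h, 37C, humidified 5% CO2, 500 cells per well.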

[9] = Quantitative High-Throughput drug screen in 47 multiple myeloma cell lines against the NCATS MIPE library collection: KMS12PE_JCRB cell viability assay (AID 1918972); also: nearly all actives have a fitted effect of over 30% in size
Procedure, shortened: as §2

[10] = Quantitative High-Throughput drug screen in 47 multiple myeloma cell lines against the NCATS MIPE library collection: KMS20_JCRB cell viability assay (AID 1918973); also: nearly all actives have a fitted effect of over 45% in size
Procedure, shortened: as §1

[11] = Quantitative High-Throughput drug screen in 47 multiple myeloma cell lines against the NCATS MIPE library collection: KMS21BM_JCRB cell viability assay (AID 1918974); conditions: ATP luminescence, 48 h; viability: at 45.8 µM (top of the series) unless noted
Procedure, shortened: as §1

[12] = Quantitative High-Throughput drug screen in 47 multiple myeloma cell lines against the NCATS MIPE library collection: MMM1_PLB cell viability assay (AID 1918976); also: nearly all actives have a fitted effect of over 35% in size
Procedure, shortened: (§4)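 Myeloma cells (500/well) treated with MIPE 4.0 compounds for 48 h at 37 °C, 5% CO2. Viability read as ATP via CellTiter-Glo luminescence after 5 min at RT; DMSO-only wells = 100%, media-only = 0% viability.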

[13] = Quantitative High-Throughput drug screen in 47 multiple myeloma cell lines against the NCATS MIPE library collection: MOLP8_DSMZ cell viability assay (AID 1918977); also: nearly all actives have a fitted effect of over 45% in size
Procedure, shortened: as §4

[14] = Quantitative High-Throughput drug screen in 47 multiple myeloma cell lines against the NCATS MIPE library collection: NCIH929_DSMZ cell viability assay (AID 1918978); also: nearly all actives have a fitted effect of over 35% in size
Procedure, shortened: as §4

[15] = Quantitative High-Throughput drug screen in 47 multiple myeloma cell lines against the NCATS MIPE library collection: OCIMY1_PLB cell viability assay (AID 1918979); also: nearly all actives have a fitted effect of over 35% in size
Procedure, shortened: as §4

[16] = Quantitative High-Throughput drug screen in 47 multiple myeloma cell lines against the NCATS MIPE library collection: MM1S_ATCC cell viability assay (AID 1918980); also: nearly all actives have a fitted effect of over 45% in size
Procedure, shortened: as §4

[17] = Quantitative High-Throughput drug screen in 47 multiple myeloma cell lines against the NCATS MIPE library collection: MM1R_ATCC cell viability assay (AID 1918981); also: nearly all actives have a fitted effect of over 35% in size
Procedure, shortened: as §4

[18] = Quantitative High-Throughput drug screen in 47 multiple myeloma cell lines against the NCATS MIPE library collection: LP1_DSMZ cell viability assay (AID 1918982); also: nearly all actives have a fitted effect of over 35% in size
Procedure, shortened: as §4

[19] = Quantitative High-Throughput drug screen in 47 multiple myeloma cell lines against the NCATS MIPE library collection: KMS28PE_JCRB cell viability assay (AID 1918983); also: nearly all actives have a fitted effect of over 35% in size
Procedure, shortened: as §4

[20] = Quantitative High-Throughput drug screen in 47 multiple myeloma cell lines against the NCATS MIPE library collection: KMS26_JCRB cell viability assay (AID 1918975); also: nearly all actives have a fitted effect of over 45% in size
Procedure, shortened: as §3

Measured: Potency
Potency is read from the fitted curve at half-maximal effect.

CNC(=O)c1nn(C)c2c1C(C)(C)Cc1cnc(Nc3ccc(N4CCN(C)CC4)cc3)nc1-2
active: [1] 3720 nM | [2] 743 nM | [3] 743 nM | [4] 4690 nM | [5] 4690 nM | [6] 2350 nM | [7] 662 nM | [8] 1660 nM | [9] 1050 nM | [10] 2960 nM | [11] 132 nM | [12] 11800 nM | [13] 1870 nM | [14] 2640 nM | [15] 5260 nM | [16] 1660 nM | [17] 3320 nM | [18] 5900 nM | [19] 4180 nM

COc1ccc(F)c(F)c1C(=O)c1cnc(NC2CCN(S(C)(=O)=O)CC2)nc1N
active: [1] 1870 nM | [2] 1180 nM | [3] 1320 nM | [4] 1320 nM | [5] 1870 nM | [6] 1180 nM | [7] 1320 nM | [8] 1180 nM | [9] 1870 nM | [10] 2090 nM | [11] 296 nM | [20] 2640 nM | [12] 2640 nM | [13] 1320 nM | [14] 1870 nM | [15] 3720 nM | [16] 1660 nM | [17] 2090 nM | [18] 2960 nM | [19] 2350 nM

Cc1ccc(-c2ncn(-c3ccc(Nc4nccc(-c5cccc(N6CCOCC6)c5)n4)cc3)n2)cn1
active: [1] 235 nM | [2] 66.2 nM | [3] 66.2 nM | [4] 235 nM | [5] 105 nM | [6] 83.3 nM | [7] 46.9 nM | [8] 83.3 nM | [9] 59 nM | [10] 83.3 nM | [11] 29.6 nM | [20] 469 nM | [12] 2350 nM | [13] 93.5 nM | [14] 264 nM | [15] 662 nM | [16] 148 nM | [17] 105 nM | [18] 132 nM | [19] 148 nM

O=C(Nc1ncc(-c2cc(C(F)F)nn2-c2c(Cl)cccc2Cl)s1)C1CC1
active: [1] 264 nM | [2] 166 nM | [3] 296 nM | [4] 1320 nM | [5] 469 nM | [6] 662 nM | [7] 83.3 nM | [8] 1050 nM | [9] 372 nM | [10] 469 nM | [20] 2640 nM | [12] 2640 nM | [13] 2090 nM | [14] 2640 nM | [15] 743 nM | [16] 1480 nM | [17] 1320 nM | [18] 1050 nM | [19] 935 nM

CC(=O)Nc1nc(C)c(-c2ccc(Cl)c(S(=O)(=O)NCCO)c2)s1
active: [1] 4690 nM | [2] 1180 nM | [3] 1050 nM | [4] 18700 nM | [5] 1480 nM | [6] 1180 nM | [7] 1320 nM | [8] 18700 nM | [9] 5260 nM | [10] 1180 nM | [11] 1660 nM | [20] 7430 nM | [12] 5900 nM | [13] 9350 nM | [14] 833 nM | [15] 11800 nM | [16] 1480 nM | [17] 7430 nM | [18] 3320 nM | [19] 16600 nM

OCc1ccc(-c2ccc(-c3ccc(CO)s3)o2)s1
inactive: [2]
active: [1] 16600 nM | [3] 2640 nM | [4] 16600 nM | [5] 16600 nM | [6] 3720 nM | [7] 11.8 nM | [8] 23500 nM | [9] 235 nM | [10] 1870 nM | [20] 11800 nM | [12] 3720 nM | [13] 20900 nM | [14] 2640 nM | [15] 23500 nM | [16] 6620 nM | [17] 3720 nM | [19] 29600 nM

CN(C)Cc1c(C(=O)NCCOc2ccc(C(=O)NO)cc2)oc2ccccc12
active: [1] 2960 nM | [2] 418 nM | [3] 187 nM | [4] 833 nM | [5] 1870 nM | [6] 662 nM | [7] 264 nM | [8] 469 nM | [9] 418 nM | [10] 372 nM | [11] 46.9 nM | [20] 1050 nM | [12] 590 nM | [14] 1050 nM | [16] 469 nM | [17] 469 nM | [19] 743 nM

CCc1c2c(nc3ccc(O)cc13)-c1cc3c(c(=O)n1C2)COC(=O)[C@]3(O)CC
active: [1] 526 nM | [2] 37.2 nM | [3] 1 nM | [4] 332 nM | [5] 46.9 nM | [6] 66.2 nM | [7] 5.9 nM | [8] 66.2 nM | [9] 187 nM | [10] 118 nM | [20] 2350 nM | [12] 833 nM | [13] 166 nM | [14] 46.9 nM | [15] 590 nM | [16] 11.8 nM | [17] 11.8 nM | [18] 662 nM | [19] 166 nM
